Test results from ChEMBL document CHEMBL3988442, “University of Dundee, Small-Polar-MMV Screening Library” (2021).
In all, about 48,000 compounds went through this assay and about 13,000 (27%) showed an effect of 50% or more. The list shows a part of the results.

Each compound was assayed on Wolbachia pipientis (assay: Anti-Wolbachia Cell-Based Screen). Details: 5 µM.
Type: functional
Set-up: scale not given: in the data most compounds retested in dose-response had high values

SMILES | Percent Effect [%]
Cn1cc(N2CC3(COCCN(Cc4ccsc4)C3)OCC2=O)cn1.O=C(O)C(F)(F)F (configuration not stated) | -6.124
c1cc(-c2nc3c(c(NCCc4c[nH]cn4)n2)CCNCC3)ccn1 | 6.655
Cc1cccc(C(=O)N2C[C@@H]3COC[C@@H](CC(=O)N4CCCC4)[C@@H]3C2)n1.O=C(O)C(F)(F)F | 117.6
COc1cc(CCO)c(OC)c2c1OCO2 | -4.361
Cc1cnn(CCNCc2ccc(C#N)cc2F)c1 | -2.376
CN(C)C(=O)c1n[nH]c2c1CN(Cc1nccs1)CC2.O=C(O)C(F)(F)F | -9.505
O=C(Nc1ccccc1)C1CN(Cc2ccco2)CC12CCOCC2.O=C(O)C(F)(F)F (configuration not stated) | -4.746
CC(C)NC(=O)N1CC(=O)c2sc(Nc3ccc(C#N)cc3)nc2C1 | 104.4
Cc1ccc(CN2CCC[C@@H]3CN(C(=O)c4ccco4)C[C@@H]32)o1.O=C(O)C(F)(F)F | -0.1922
N#Cc1ccc(NCc2cc3n(n2)CCCN(C(=O)C2CCC2)C3)nc1 | 102.7
COCCCN(C)S(=O)(=O)c1ccc(Cl)cc1C#N | -9.182
CCCNC(=O)Nc1cc2c(cc1SC)OCCO2 | 21.87
CCCSCC(=O)N1CCN(c2ccc(C)cc2)CC1C (configuration not stated) | -1.95
CN(CCc1nc2cc(Cl)ccc2[nH]1)C(=O)c1ncn[nH]1 | 8.261
COc1ccc(Cl)cc1CS(=O)(=O)Cc1noc(C)n1 | 18.18
Cc1ccc(F)c(C(=O)N2C[C@@H](C(=O)O)[C@H](c3ccncc3)C2)c1Cl | -4.386
Cc1n[nH]c(C)c1S(=O)(=O)N1CCC(Oc2cnccn2)CC1 | 120.8
O=C(O)C(F)(F)F.OCCN1CCC2(CCc3cc(-c4ccoc4)ccc32)CC1 | -5.602
COc1cccc(CNCc2cccnc2)c1 | 125.9
CCN1CCN(c2ncc(-c3cc(C)no3)c(-c3ccco3)n2)CC1 | 110.6
CCn1ccnc1CN1CCC(=O)N(CC2CC2)C(C(C)C)C1 (configuration not stated) | -13.21
Cc1nsc(NC(=O)N2CCCCC2CCCO)n1 (configuration not stated) | 3.459
Cc1noc(CN(C)CC2CCN(CCO)CC2)n1 | 3.042

SMILES | Percent Effect [%]
CC(=O)Nc1ccc(CNC2COc3c2ccc(C)c3C)cc1 (configuration not stated) | -7.711
CC1CCCN1Cc1cccc(C(=O)Nc2ccc3[nH]c(=O)oc3c2)c1 (configuration not stated) | 1.459
CCn1nc(C(C)C)cc1C(=O)NCC1CCCN(c2ccccn2)C1 (configuration not stated) | 125
CCc1nc(CN2CCN(C(C)c3nc(C4CC4)no3)CC2)no1 (configuration not stated) | 112.7
CCC(=O)c1ccc(OCC(=O)NCC2CCCO2)cc1 (configuration not stated) | 8.672
O=C(NCC1CCCN1Cc1ccccc1)NCC1(O)CCC1 (configuration not stated) | 10.62
Cc1nc(CN2CCCC2c2nc(C(C)C)no2)cs1 (configuration not stated) | -7.461
O=c1[nH]cnc2c1CCN(S(=O)(=O)c1ccc(Cl)cc1)C2 | 81.06
COc1cccc(NC(=O)c2nc3ccccc3n(C)c2=O)c1 | 124.2
Cn1cnc(S(=O)(=O)Nc2cc(C(N)=O)ccc2Cl)c1 | -10.15
COC(=O)c1ccoc1CN(C)CC(=O)NC1CCS(=O)(=O)C1 (configuration not stated) | 105.9
CNS(=O)(=O)c1ccccc1N1CCN(C(C)C(N)=O)CC1 (configuration not stated) | -9.322
Cc1cc(-c2cnc(NC3CC3)nc2-c2ccoc2)on1 | 98.24
CCOc1ccc(CNCCCn2ccnc2)cc1Cl.Cl.Cl | 1.454
CCN1CCC2(C=C(C(=O)N(C)C)c3ccccc32)CC1.O=C(O)C(F)(F)F | 130.6
O=C(O)C(F)(F)F.O=C(O)C(F)(F)F.c1cc(CN2CC[C@H]3CO[C@H](CN4CCOCC4)[C@H]3C2)cs1 | 117.2
CCN(CC)Cc1ccc(C(=O)NC2CCc3cc(Cl)ccc32)o1 (configuration not stated) | 1.872
O=C(Cc1cccc(O)c1)NC1CCN(c2cccc(Cl)c2)C1 (configuration not stated) | 1.358
CC(C)c1cc(NCC2(CO)CCC2)ncn1 | -3.782
CC(NCc1ccccc1CN1CCCC1=O)c1ccc(C#N)cc1 (configuration not stated) | -5.192
O=C1NCc2ccccc2CC12CCN(Cc1ccccc1Cl)CC2 | 119.1
Cc1ccc(N2CCC(NCc3cnc(C4CCC4)s3)CC2)nc1 | 10.22
O=C(c1cc[nH]n1)N(Cc1ccccc1)CC1CCC1 | -1.584

SMILES | Percent Effect [%]
Cc1ccc(N2CC[C@@H]3[C@@H]2CCN3C(=O)Cc2cccs2)nn1.O=C(O)C(F)(F)F | 109.8
Cc1cnn(C(C)C2CC2)c1NC(=O)c1ccco1 (configuration not stated) | -0.6057
O=S(=O)(NCCCN1CCCC1)c1cc(F)cc(F)c1 | -0.6955
Cc1c[nH]c(CN2CCOC(c3ccc(F)cc3)C2)c(C)c1=O (configuration not stated) | 1.733
CNC(=O)CN1CC[C@H]2CN(C(=O)c3cccn3C)C[C@H]2C1.O=C(O)C(F)(F)F | 94.61
Cc1cc(CS(=O)(=O)c2ccccc2)no1 | -12.79
COc1ccc([C@@H]2CN(Cc3cccnc3N)C[C@H]2NC(C)=O)cc1 | 100.4
O=C(O)[C@H]1C[C@H](C(=O)NC2CC2)CN(Cc2ccc(-c3cc[nH]n3)s2)C1 | -5.985
COCCN(C)Cc1cc(Cl)ccc1OCC(O)CN1CCCCCC1 (configuration not stated) | 95.86
CN1CCN(C(=O)CCC(=O)c2cccs2)Cc2ccccc21 | -12.13
O=C1CCOCCN1Cc1ccc(Cl)c(Cl)c1 | 9.877
CCOCCCNC(=O)C1(C)CCC(=O)N1Cc1ccccc1F (configuration not stated) | 119.7
Cc1cccc(N2CCN(CCC(=O)NCc3cnc(C)cn3)CC2)c1 | -29.47
Cc1c(NCCCOc2cccc(C#N)c2)cccc1C(N)=O | -5.343
CC(C)N1CCCC(c2cc(C(F)(F)F)nc3nccn23)C1 (configuration not stated) | 97.97
Cc1nc(CN2CCC3(CC2)C(=O)N(C)CCN3C)cs1.O=C(O)C(F)(F)F.O=C(O)C(F)(F)F.O=C(O)C(F)(F)F | 99.41
Cc1nc(CN2CCN(C(=O)CCC(=O)c3ccccc3)CC2)no1 | 17.55
CCn1c(CN2CCOC(Cn3cncn3)C2)nc2cc(F)ccc21 (configuration not stated) | 8.019
Cc1nc(-c2ccccc2)sc1C(=O)N(C1CC1)C1CC(=O)NC1=O (configuration not stated) | -7.701
CCCNC(=O)Cn1c(C)nn(C(C)(C)C)c1=O | -1.553
N#Cc1cccc(S(=O)(=O)NC(=O)COC2CCCC2)c1 | 4.791
